Source: PubChem BioAssay (NCI)
“And” between values parts separate entries of the source, which are not always exact repeats. Equal values may be shown once. This is part of a sample that, as a whole, favours compounds with a hit. Of some 83,000 tested, about 20% had one in any assay.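 The test compound was applied at a single concentration to cells in 96-well plates for 48 hours, and percent growth was recorded.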 The source made the active and inactive calls. How the source made its calls: active means growth percent below 10; inactive means the rest.

What was measured:
Test in all cases: NCI-60 one-dose screen, 48 h (100 = growth as untreated, 0 = no growth, -100 = all killed)
Conditions in all cases: 10 µM unless noted
[1] = system: SK-MEL-2 melanoma
[2] = system: SN12C renal
[3] = system: UO-31 renal
[4] = system: TK-10 renal
[5] = system: ACHN renal
[6] = system: CAKI-1 renal
[7] = system: A498 renal
[8] = system: HL-60(TB) leukemia
[9] = system: CCRF-CEM leukemia
[10] = system: MOLT-4 leukemia
[11] = system: SR leukemia
[12] = system: RPMI-8226 leukemia
[13] = system: OVCAR-8 ovarian
[14] = system: OVCAR-5 ovarian
[15] = system: OVCAR-4 ovarian
[16] = system: SK-OV-3 ovarian
[17] = system: IGROV1 ovarian
[18] = system: OVCAR-3 ovarian
[19] = system: EKVX NSCLC
[20] = system: HS 578T breast

Measured: growth

C[C@]12C[C@H](c3ccoc3)OC(=O)[C@H]1CC[C@@]1(C)[C@@H]2[C@H]2C=C[C@]1(O)C(=O)O2
inactive: [1] 94.9% | [2] 97.6% | [3] 88% | [4] 88.6% | [5] 108% | [6] 81.9% | [7] 105% | [8] 73.5% | [9] 96% | [10] 96% | [11] 100% | [12] 95.4% | [13] 95.3% | [14] 104% | [15] 93.7% | [16] 95.7% | [17] 96% | [18] 102%

O=C(O)c1cc([N+](=O)[O-])cc([N+](=O)[O-])c1
inactive: [1] 87.1% | [19] 104% | [3] 92% | [4] 96.9% | [5] 105% | [6] 93.8% | [7] 92.6% | [9] 80.6% | [12] 101% | [13] 89.6% | [14] 104% | [15] 109% | [16] 94.9% | [17] 132% | [18] 102% | [20] 98.1%

CCCC1CCCCC12C(=O)NC(=O)NC2=O (stereo unspecified)
inactive: [1] 105% and 99.8% | [2] 101% and 106% | [3] 84.3% and 87.9% | [4] 92.9% and 107% | [5] 104% and 106% | [6] 94.8% and 99.6% | [7] 70.3% and 102% | [8] 121% and 94.2% | [9] 109% and 101% | [10] 110% and 97.1% | [11] 91.8% | [12] 95.9% | [13] 107% and 103% | [14] 97.8% and 107% | [15] 94.1% and 104% | [16] 94.7% and 106% | [17] 111% | [18] 106% and 105% | [20] 91.8% and 106%

C=CC[PH+](c1ccccc1)c1ccccc1.C=CC[PH+](c1ccccc1)c1ccccc1.[Pt+2].[S-]c1nc2ccccc2[nH]1.[S-]c1nc2ccccc2[nH]1
active: [1] -72.9% | [4] -12.2% | [7] -16.1% | [8] -20.8% | [9] 6.12% | [10] 0.306% | [11] 4.38% | [12] -19.1% | [13] 2.64% | [14] -3.98% | [15] 4.93% | [16] 8.34% | [18] -23.3% | [20] -16.6%
inactive: [19] 33% | [3] 35.2% | [5] 42.3% | [6] 25%

COC(=O)[C@@H](C)C[C@H](Cc1ccccc1)NC(=O)c1cccc([C@@H](C[C@H](C(C)C)N(C)C(=O)[C@@H](NC(=O)[C@H]2CCCCN2C)C2CC2)OC(C)=O)n1
inactive: [1] 44.2% | [2] 28.7% | [3] 40.6% | [4] 23.9% | [5] 24.7% | [6] 25.7% | [9] 16% | [10] 14.6% | [11] 14.5% | [12] 25.4% | [13] 14.4% | [14] 38.2% | [15] 52% | [17] 23.3%
active: [7] -4.08% | [8] -38.2% | [16] 1.39% | [18] -47.5%

Cc1ccc(N2CCN(CCC#N)CC2)cc1
inactive: [1] 110% | [2] 96% | [3] 82.6% | [4] 89.5% | [5] 101% | [6] 87.1% | [7] 137% | [8] 87% | [9] 92% | [10] 105% | [11] 99.3% | [12] 96.7% | [13] 97.3% | [14] 92.5% | [15] 110% | [16] 93.4% | [17] 95.5% | [18] 106% | [20] 135%

CCC(=O)C(CC(C)N1CCCCCC1)(c1ccccc1)c1ccccc1 (stereo unspecified)
inactive: [1] 103% | [19] 90.8% | [3] 67.3% | [4] 84% | [5] 97.6% | [6] 79% | [7] 84.5% | [8] 95.5% | [9] 96.1% | [10] 93.9% | [12] 99.3% | [13] 97% | [14] 89.1% | [15] 84.2% | [16] 93.6% | [17] 78.6% | [18] 96.5% | [20] 96.7%
